Screening results from PubChem.
Only some compounds are listed: those with a hit (about 22% of all), similar ones and a draw of the others.
LmPK inh = inhibitors of Leishmania mexicana pyruvate kinase; 0.37% of 290,000 active; purified LmPK, Kinase-Glo ATP luminescence, 1 h; Potency, µM (titrated, usually from 57.5 µM), for inactives: at the highest dose activity change, negative = inhibition, usual class: inhibitors; Q27686; also: potency is read from the fitted curve at half-maximal effect; % is scaled to controls: 0 for no effect and ±100 for the full control effect
Target sequence (Q27686 whole entry, looked up): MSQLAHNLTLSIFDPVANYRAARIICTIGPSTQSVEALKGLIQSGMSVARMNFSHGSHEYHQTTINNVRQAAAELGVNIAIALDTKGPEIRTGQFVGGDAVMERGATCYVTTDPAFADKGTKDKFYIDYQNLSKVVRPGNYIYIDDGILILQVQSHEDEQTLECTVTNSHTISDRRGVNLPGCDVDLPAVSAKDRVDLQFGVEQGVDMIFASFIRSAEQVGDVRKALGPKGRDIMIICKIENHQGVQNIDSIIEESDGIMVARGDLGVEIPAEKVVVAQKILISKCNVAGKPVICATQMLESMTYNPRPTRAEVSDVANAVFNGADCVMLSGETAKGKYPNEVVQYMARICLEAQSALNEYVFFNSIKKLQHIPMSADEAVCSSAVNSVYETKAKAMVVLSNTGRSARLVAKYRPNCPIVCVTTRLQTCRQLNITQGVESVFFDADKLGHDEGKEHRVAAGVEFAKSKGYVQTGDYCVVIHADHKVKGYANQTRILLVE
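Purified LmPK (0.1 nM) with 0.5 mM PEP and 0.1 mM ADP in imidazole buffer pH 7.2 with MgCl2/KCl, 1 h at room temperature. ATP formed was read by luciferase luminescence and normalized to no-enzyme and uninhibited controls.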
Pf growth 96h = inhibits malaria parasite growth, 96 h; P. falciparum luciferase reporter growth, 96 h; 6.9% of 320,000 active; Potency, µM (titrated, usually from 28.7 µM), for the others: top-dose activity change, negative = inhibition, most hits filed as inhibitors; also: potency is read from the fitted curve at half-maximal effect; % is scaled to controls: 0 for no effect and ±100 for the full control effect
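Parasite growth measured via integrated firefly luciferase reporter in P. falciparum. Infected erythrocytes at 2% hematocrit, 0.05% parasitemia final were treated 96 hours at 37 C under 5% CO2, and luminescence was read.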
Pf growth 48h = P. falciparum growth inhibition at 48 hours (one generation); Potency, µM (highest dose often 28.7 µM), inactives show at the highest dose activity change, negative = inhibition, most hits filed as inhibitors; 5.9% of 310,000 active; P. falciparum luciferase growth in erythrocytes, 48 h; also: potency is read from the fitted curve at half-maximal effect; % is scaled to controls: 0 for no effect and ±100 for the full control effect
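Luciferase-expressing parasites in RBCs, 2% Hct / 0.1% parasitemia final; RPMI 1640 + 0.5% Albumax; 37 C, 5% CO2, one generation; luminescence read-out, lower signal = inhibition.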
Cycloheximide cs = affects cycloheximide protein synthesis inhibition readout, counter-screen; cell reporter, cycloheximide protein synthesis inhibition counterscreen; max response, %; 12% of 300,000 active; in the data active = max response mostly above about 13%, no sharp cut-off; inactive = mostly below about 14%; also: read at 38.3 µM for the half of the compounds with a filed dose; 0% is about no effect
Shiga inhibitor = inhibitors of Shiga toxin in Vero cells; 9.2% of 290,000 active; inhibition, % at 38.7 µM; Vero cells, Shiga toxin protein synthesis inhibition reporter; in the data active = inhibition mostly above about 28%, no sharp cut-off; inactive = mostly below about 43%; also: 0% is about no effect
* = called active by the depositor; ? = inconclusive; / = no result shown; [ ] = another dose, or the depositor's remark. Unless noted, calls follow the shape of the dose curve; as a rule, active = well fitted inhibition curve with a large enough effect; inconclusive = small, poorly fitted or top-dose-only effect, or another doubt; inactive = no such curve, though single readings can be large or run the other way.

SMILES	LmPK inh	Pf growth 96h	Pf growth 48h	Cycloheximide cs	Shiga inhibitor
Cc1ccc(-c2csc(NC(=O)c3c(C)noc3C)n2)cc1	/	42.5%	13.9%	/	/
CC(=O)NC(CSC(CC(=O)c1ccco1)c1ccc(C)cc1)C(=O)O (stereo not drawn)	?	-3.9%	19.1%	57.0*	105.4*
Nc1c(-c2ccccc2)cnn1-c1cccc([N+](=O)[O-])c1	0.6%	70.5%	52.7%	31.1*	80.9*
Nc1nc2ccccc2nc1N	-9.6%	32.5%	31.8%	13.9*	27.7*
COc1cccc(N2CCN(C(=O)/C=C/c3ccco3)CC2)c1	-0.5%	?	?	40.8*	60.2
Cc1ccn2cc(-c3ccc(NS(=O)(=O)c4ccccc4)cc3)nc2c1	-0.2%	-14.4%	13.1µM*	16.4	12.9*
Cc1cccnc1NC(=O)c1ccc(OCC2CCCO2)cc1 (stereo not drawn)	/	60.6%	29.4%	/	/
O=C(c1sc2ccccc2c1Cl)N1CCN(c2ccccn2)CC1	-3.4%	201.9%	3.6%	-0.2	-7.5
CC(NC(=O)NC(N)=O)(C(F)(F)F)C(F)(F)F	5.1%	7.38µM*	22.8%	-2.6	-4.3
Cc1cc(C)c(NS(=O)(=O)c2ccc3c(c2)NC(=O)CCS3)c(C)c1	5.2%	8.28µM*	11.7µM*	-1.9	1.9
Cc1ccc(C(C)(C)C)c(OCCCn2ccnc2)c1	-2.3%	?	?	-4.0	-6.9
C[C@@]12CCC=C[C@H]1[C@H](c1ccc3ccccc3c1Br)N(Cc1ccccc1)C2=O	0.8%	10.4µM*	9.28µM*	-9.0	-3.9
Cc1ccc(C)c(C(=O)COc2ncnc3ccccc23)c1	4.7%	9.7%	25.2%	28.2	70.2*
CCOC(=O)/C(C#N)=C/C1=C(N2CCOCC2)CC(C)(C)OC1	-4.1%	24.4%	19.1%	0.9	-5.6
COc1cccc(CNC(=O)c2cc(COc3c(F)cccc3F)on2)c1	5.9%	-16.5%	6.5%	28.5*	32.8*
O=C(/C=C/c1ccco1)N1CCC(Cc2ccccc2)CC1	-0.1%	12.3%[5.75 µM]	?	26.4*	84.2*
COc1ccc(-c2cc(C(F)(F)F)n3nc(C(=O)NCc4ccco4)cc3n2)cc1	3.9%	?	9.28µM*	-0.8	12.1
COc1ccccc1NC(=S)NNC(=O)c1ccc(Cl)cc1Cl	-5.8%	452.7%	264.9%	31.0*	51.3*
c1ccc(Oc2c3ccccc3nc3ccccc23)cc1	1.7%	?	7.38µM*	-4.0	-13.0
O=C(COC(=O)c1cccc(NC(=O)c2ccco2)c1)c1ccc(Br)cc1	-9.5%	199.7%	53.9%	79.8*	116.7*
O=C1NC(=O)C2(COC(c3ccccc3Cl)OC2)S1 (stereo not drawn)	2.9%	-28.8%	0.5%	4.1	-5.0
Cc1nc(N)sc1-c1csc(Nc2cccc(C(=O)O)c2)n1	-2.5%	155.6%	14.0%	-0.8	-9.0
CCN(CC(=O)Nc1ccc(C(=O)Nc2ccc(OC)cc2)cc1)Cc1nc2ccccc2c(=O)[nH]1	2.9%	?	?	9.9	7.5
CC(C)CC1NC(=O)N(CC(=O)Nc2ccc(-c3ccccc3)cc2)C1=O (stereo not drawn)	/	-1.2%	-5.2%	/	/
COc1ccc(-c2cc(CCCC(=O)NCc3ccccn3)no2)cc1	0.7%	?	/	34.4*	21.1
SMILES	LmPK inh	Pf growth 96h	Pf growth 48h	Cycloheximide cs	Shiga inhibitor
Cc1ccc(-c2nn(-c3ccccc3)cc2CO)o1	-5.0%	43.7%	488.7%	33.6*	84.7*
O=C(Nc1ccccc1)Nc1nnc(Cc2ccc(F)cc2)s1	-7.0%	8.28µM*	?	-2.2	-3.3
CCOc1ccc(S(=O)(=O)Nc2ccc(C(=O)NCC(c3ccco3)N3CCCCC3)cc2)cc1 (stereo not drawn)	/	?	3.1%	/	/
CC(C)(C)NC(=O)c1ccccc1NC(=O)c1ccc2c(c1)OCO2	5.8%	-0.7%[5.75 µM]	0.0%	-3.6	-18.7
O=C(Nc1nncs1)c1cc2c(s1)CCC2	-22.6%	190.4%	169.2%	20.9*	30.0*
OCc1nn2c(c1Br)NC(c1ccccc1)CC2C(F)(F)F (stereo not drawn)	4.5%	14.4%	-3.4%	-0.4	-3.5
O=C(Nc1ccccc1)Oc1ccccc1N1CCOCC1	3.6%	15.5%	20.1%	13.3	18.9
CCCCn1c(N)c(N(CCOC)C(=O)COC(=O)CCOc2ccccc2C)c(=O)[nH]c1=O	/	26.2%	-9.0%	/	/
Cc1c(Cc2ccccc2)c(=O)oc2cc(OCC(=O)NCC3CCC(C(=O)O)CC3)ccc12 (stereo not drawn)	2.5%	11.7µM*	?	-1.0	-8.0
CCCCOc1ccc(C2C(C(=O)c3cccs3)=C(O)C(=O)N2CCN2CCOCC2)cc1 (stereo not drawn)	4.2%	1.6%	-2.7%	6.6	-0.6
Cc1ccc(C)c(OCC(=O)Nc2nc3ccc([N+](=O)[O-])cc3s2)c1	0.5%	5.1%	0.4%	-2.6	3.5
C=C(C)C1CCC(C)C(OC(C)=O)C1 (stereo not drawn)	/	/	/	-7.2	-1.9
CC1CC(C)CN(C(=O)COC(=O)c2nn(C)c(=O)c3ccccc23)C1 (stereo not drawn)	/	1.8%	5.9%	/	/
OCC1(CCc2ccccc2)CCN(C/C=C/c2ccccc2)CC1	-2.9%	265.1%	?	-1.1	-7.8
CC(C)(C)NC(=O)CN(C(=O)c1snc(C(=O)NC2CCCCC2)c1N)c1ccccc1F	-2.8%	6.1%	11.7µM*	-2.4	16.9
Cn1nc(-c2ccccc2)c(C#N)c1Sc1cccc(Cl)c1	7.4%	10.4µM*	?	10.0	-8.4
Cc1ccc(C)c(S(=O)(=O)N/N=C/c2ccc(N3CCOCC3)cc2)c1	6.4%	-1.1%	1.7%	-3.4	-1.8
CCOc1ccc(NCc2nnc(SCC(=O)Nc3cc(C)on3)n2-c2ccc(OC)cc2)cc1	1.7%	?	13.1µM*	-3.4	-3.5
CCc1ccc(N2CC(C(=O)Nc3cccc(C(=O)NC4CC4)c3)CC2=O)cc1 (stereo not drawn)	/	-25.3%	-16.1%	/	/
CC(=O)Nc1ccc(Nc2ncnc3c2cnn3-c2cccc(C)c2)cc1	0.8%	15.2%	32.8%	33.4*	54.9*
O=[N+]([O-])c1ccc(S(=O)(=O)c2ccccc2)nc1	4.5%	1.65µM*	2.94µM*	-10.3	-25.7
COc1ccc(CN2CCCC(N3CCN(c4cccc(Cl)c4)CC3)C2)cc1OC (stereo not drawn)	-4.8%	9.28µM*	?	3.7	6.4
